{"source": "PubChem BioAssay (EPA / NIEHS)", "note": "Inconclusive results are not listed. Calls of active or inactive are those of the source. Rule for the calls: active = hit-call score of the fitted dose curve at least 0.9, where 1 is the maximum; inconclusive = response in the unintended direction; inactive = score below 0.9.", "data": [{"read-out": "Cytochrome P450 2C19 (Homo sapiens) (UniProt P33261)", "test": "CLD_CYP2C19_48hr: CellzDirect (CLD) Gene Expression Assay for xenobiotic metabolism (CYP2C19) at 48 hours (AID 2283700);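 note: fitted upward so actives raise CYP2C19 mRNA above the 0.2% DMSO vehicle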", "method": "CLD_48hr is a cell-based, multiplexed-readout assay that uses hepatocyte, a human liver primary cell, with measurements taken at 48 hours after chemical dosing in a 96-well plate.CLD_CYP2C19_48hr is one of 16 assay component(s) measured or calculated from the CLD_48hr assay. It is designed to make measurements of mRNA induction, a form of inducible reporter, as detected with chemiluminescence signals by Quantitative Nuclease Protection Assay (qNPA) technology.Data from the assay component CLD_CYP2C19_48hr was analyzed at the endpoint, CLD_CYP2C19_48hr, in the positive analysis fitting direction relative to DMSO as the negative control and baseline of activity. Using a type of inducible reporter, gain-of-signal activity can be used to understand changes in the reporter gene as they relate to the gene CYP2C19. Furthermore, this assay endpoint can be referred to as a primary readout. To generalize the intended target to other relatable targets, this assay endpoint is annotated to the cyp intended target family, where subfamily is xenobiotic metabolism.\nHuman hepatocyte cultures were treated daily for two consecutive days with fresh dosing solutions containing appropriate concentrations of the 320 ToxCast chemicals (chemical identities were blinded to CellzDirect and other ToxCast collaborators), vehicle control (0.2% DMSO), and positive control inducers as summarized in Table 1. Due to the large number of treatment groups and chemicals examined, the ToxCast chemicals were divided into two groups (spanning two independent cultures of hepatocytes from separate donor preparations (Hu778: ToxCast plates 1 and 2; Hu776: ToxCast plates 3 and 4). Each preparation of human hepatocyte cultures was treated with respective vehicle control, medium only control, set of six positive controls/reference chemicals for the five hepatic receptor pathways, and a subset of eight of the ToxCast chemicals (indoxacarb, pyrithiobac-sodium, norflurazon, cyhalofop-butyl, methomyl, thiram, acetochlor, and propiconazole). These replicate data, coupled with internal replicates designed within the blinded ToxCast chemical library, provided additional data to evaluate interindividual differences between hepatocyte preparations and their potential impact on chemical profiles.Cell morphology and integrity were evaluated using phase-contrast microscopy as an indicator of hepatocyte cell health (Tyson & Green, 1987). Cultures for each treatment group (i.e., media, vehicle [0.2% DMSO], positive control inducers [multiple concentrations], and the ToxCast chemicals [multiple concentrations]) were observed and cell morphology was assessed relative to vehicle control cultures at each harvest time point (0, 6, 24, or 48 h). […] Images were evaluated at the conclusion of the study to assess changes in cell integrity and account for the effects of chemical exposure on uncharacteristic changes in concentration-dependent gene expression profiles. The results from these determinations of apparent cytotoxicity were annotated (yes/no) alongside the corresponding qNPA data for reference.At the conclusion of each treatment period, hepatocyte cultures (96-well) were washed with 1 volume of HBSS, lysed by addition of 25 ul ArrayPlate lysis buffer (HTG, Tucson, AZ), and 70 ul/well of Denaturation Oil, denatured by incubation at 95C for 10 min, and frozen at approximately -70C until analysis by nuclease protection assay (qNPA) (Roberts et al., 2007). For qNPA analysis, cell lysates were thawed at 50C for approximately 30 min, qNPA probes were added, and samples were incubated at 95C for 10 min to begin the detection process by denaturing the target RNA, dissociating the duplexes and secondary structure hybridization. At the conclusion of the hybridization period, S1 nuclease reagent was added to each sample to digest all nonprotected nucleotides at 50C for 60-90 min. […]", "values": [{"smiles": "CCCCOC(=O)C(C)Oc1ccc(Oc2ccc(C(F)(F)F)cn2)cc1", "note": "(stereo not given)", "outcome": "inactive"}, {"smiles": "CCC(O)=C1C(=O)CC(C(=O)O)CC1=O", "note": "(stereo not given)", "outcome": "inactive"}, {"smiles": "COC(=O)CSc1cc(N=c2sc(=O)n3n2CCCC3)c(F)cc1Cl", "outcome": "inactive"}, {"smiles": "CCCCC(CC)COC(=O)c1ccccc1C(=O)O", "note": "(stereo not given)", "outcome": "inactive"}, {"smiles": "COC(=O)c1ccccc1S(=O)(=O)NC(=O)Nc1nc(OC(F)F)cc(OC(F)F)n1", "outcome": "inactive"}, {"smiles": "CCCCOC(=O)[C@@H](C)Oc1ccc(Oc2ccc(C(F)(F)F)cn2)cc1", "outcome": "inactive"}, {"smiles": "CCC(C)OC(=O)N1CCCCC1CCO", "note": "(stereo not given)", "outcome": "inactive"}, {"smiles": "CCCOC(=O)NCCCN(C)C", "outcome": "inactive"}, {"smiles": "CCCN(CCC)C(=O)SCC", "outcome": "inactive"}, {"smiles": "COC(=O)c1ccc(CNS(C)(=O)=O)cc1S(=O)(=O)NC(=O)Nc1nc(OC)cc(OC)n1", "outcome": "inactive"}, {"smiles": "Oc1ccc(C(c2ccc(O)cc2)C(Cl)(Cl)Cl)cc1", "outcome": "inactive"}, {"smiles": "CCN(CC)C(=O)c1cccc(C)c1", "outcome": "inactive"}, {"smiles": "CC1(C)C(C=C(Cl)Cl)C1C(=O)OCc1cccc(Oc2ccccc2)c1", "note": "(stereo not given)", "outcome": "inactive"}, {"smiles": "OB(O)O", "outcome": "inactive"}, {"smiles": "CCSC(=O)N(CC(C)C)CC(C)C", "outcome": "inactive"}, {"smiles": "CCOC(=O)C(C)Oc1ccc(Oc2cnc3cc(Cl)ccc3n2)cc1", "note": "(stereo not given)", "outcome": "inactive"}, {"smiles": "COc1nc(C)nc(NC(=O)NS(=O)(=O)c2ccccc2OCCCl)n1", "outcome": "inactive"}, {"smiles": "CCCOC(=O)c1ccc(C(=O)OCCC)nc1", "outcome": "inactive"}, {"smiles": "C#CCOC(=O)[C@@H](C)Oc1ccc(Oc2ncc(Cl)cc2F)cc1", "outcome": "inactive"}, {"smiles": "c1ccc(Nc2ccccc2)cc1", "outcome": "inactive"}, {"smiles": "COc1c(Cl)ccc(Cl)c1C(=O)O", "outcome": "inactive"}, {"smiles": "CCCCCCC(C)OC(=O)COc1nc(F)c(Cl)c(N)c1Cl", "note": "(stereo not given)", "outcome": "inactive"}, {"smiles": "COC(=O)c1cccc(C)c1S(=O)(=O)NC(=O)Nc1nc(OCC(F)(F)F)nc(N(C)C)n1", "outcome": "inactive"}, {"smiles": "COC(=O)c1ccc(I)cc1S(=O)(=O)NC(=O)Nc1nc(C)nc(OC)n1", "outcome": "inactive"}, {"smiles": "CCOC(=O)C(C)Oc1ccc(Oc2nc3ccc(Cl)cc3o2)cc1", "note": "(stereo not given)", "outcome": "inactive"}]}]}
